Results filed as inconclusive are left out. Where a call stands in place of a potency, no number is given. The source made the active and inactive calls. Calls come from the whole dose curve; as a rule, active = well fitted cell-killing curve with a large enough effect in the repeat runs; inconclusive = weak or mixed curves; inactive = no such curve, though single readings can be large or run the other way.
assay: qHTS assay to identify small molecule agonists of the peroxisome proliferator-activated receptor delta (PPARd) signaling pathway - cell viability counter screen (AID 743211); conditions: PPARd-bla HEK293H viability, CellTiter-Glo luminescence, 17 h; series mostly up to 62.6 µM; note: nearly all actives have a fitted effect of over 55% in size
In short: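 qHTS cell viability: PPARd-bla HEK293H; 17 h cpd, 37C; CellTiter-Glo, luminescence at 30 min RT.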
Potency is the fitted concentration of half-maximal effect.

Compound	Potency
CCCCC(O)(Cn1cncn1)c1ccc(Cl)cc1Cl (stereo not drawn)	54.9 µM (active)
C=CC(=O)OCC(C)O (stereo not drawn)	inactive
C=COC(C)=O	inactive
CC1CC(CC2CCC(N)C(C)C2)CCC1N (stereo not drawn)	inactive
CCO[C@H]1O[C@@H]2OC3(C)CC[C@H]4[C@H](C)CC[C@@H]([C@H]1C)[C@@]24OO3	inactive
CC(C)(CCl)C(=O)Cl	inactive
CC(O)(CS(=O)(=O)c1ccc(F)cc1)C(=O)Nc1ccc(C#N)c(C(F)(F)F)c1 (stereo not drawn)	inactive
CCC(Cl)CCl (stereo not drawn)	inactive
BrCCCCBr	inactive
C/C(=C\c1ccccc1)[N+](=O)[O-]	19.5 µM (active)
CCOC(=O)C(Cl)C(C)=O (stereo not drawn)	inactive
OCCCBr	inactive
C/C=C/C=O	inactive
C[C@H]1CNCCc2ccc(Cl)cc21	inactive
CC1(C)[C@H](C=C(Cl)Cl)[C@@H]1C(=O)O[C@@H](C#N)c1cccc(Oc2ccccc2)c1	inactive
CCOP(=O)(OCC)SCCSCC	inactive
COCC(C)N(C(=O)CCl)c1c(C)csc1C (stereo not drawn)	inactive
CCOC(=O)[C@]1(c2ccccc2)Oc2ccccc2[C@@H]1N	54.9 µM (active)
COc1cc(Cl)c(OC)cc1Cl	inactive
O=[Se]=O	inactive
Cc1c(F)c(F)c(COC(=O)C2C(/C=C(\Cl)C(F)(F)F)C2(C)C)c(F)c1F (stereo not drawn)	inactive
C=CCN1CC[C@]23c4c5ccc(O)c4O[C@H]2C(=O)CC[C@@]3(O)[C@H]1C5	inactive
O=C(N[C@H](c1ccccc1)[C@@H]1CN2CCC1CC2)c1c(Cl)ccc(C(F)(F)F)c1Cl	78.8 µM (active)

From PubChem BioAssay (Tox21)
